The OligoGym collection

target: SCAF4; assay: pooled miR-30 sensor sort-seq; sequence = guide strand; conditions: shRNA
Also: reference of the scale not given here.

Sequence	sensor-assay potency score (higher = more potent)
TACTATTTGAACTACATGCTTA	0.0032
TTAGTGATGAGAATCATCTTGG	0.534
TTGTTCTACTTCCATTTCCTGC	-0.925
TTACACTTTTTGATGAACTTTT	-0.768
TCTACCTGAATTGAACTGCTGC	0.449
TTGTCTGAAACAGCTGAGCCAC	-1.31
TAGTACTGCAAACACTTGCAGT	-0.842

target: SCAPER; assay: as above; conditions: shRNA

Sequence	sensor-assay potency score (higher = more potent)
ATAATCTGCAAGGACATCGTTC	-0.342
TTCTTTATCACTGTCATCCTTT	0.0905
TTGATCTAGCAATTCTTCCTTC	0.245
TTGAGCATCTGTCTTCTCTAGC	-0.0428
TTACATTCGACCACACTCTGAT	0.939
TAAACATTGATTGCATTGCAGA	-1.19
TTCATCTGGAACATAAACCGTC	0.155
TTTTCTTCCATCATCCTGCGTC	0.186
TTAACAATTCTTCTACACGGGC	-0.521
TTATTTTACAGTCCACTGCAGT	-0.733
TTGAGTGTAATTCTCCTTGGGA	0.0508

target: SCG3; assay: as above; conditions: shRNA

Sequence	sensor-assay potency score (higher = more potent)
TAGTTTAGAAACAATCTTGTCA	0.211
TAGTAGAGTCATAATCATCGAT	0.0703
TTAATTTTTGTAAAACCTCTGC	-0.0676
TAGTTGATGAAGACCATCTGGA	0.192
TTTATGATCCAATCCACTCTTA	-0.0664
TATTGTTCCATATTTCACCATC	-0.949
TAATCTTGTCTTCTTCTGCTTC	-0.063
TTTCAAGGTAGGAAACACCTTC	0.087
TTCTTATAGATTGTCTTTCTTT	-0.774
TTGTCATGTTTCTTCAACCATT	-1.02
TTCTTCATGACTCTTCTCTGAT	0.0122

target: SCGB1D4; assay: as above; conditions: shRNA

Sequence	sensor-assay potency score (higher = more potent)
AAAGATATCTGATCGGTGCAGT	0.161
TTCACTTCCAACTTGGCTGCAA	1.11
AAGTTTGGCAACTTGGAGGTTT	-0.0937
TTTTTAGTGAAGATCAGGGTGT	0.0112
TTCAATGAGAGTCGTTTCTTAA	-0.987
AATAAGAAGACTGTGATCTCAG	0.355
TCTTAAAAGATATCTGATCGGT	-0.48
ATTAAGTTTGGCAACTTGGAGG	-1.05
TTAAAAGATATCTGATCGGTGC	0.0419
TATCTGATCGGTGCAGTGCTTC	-0.707
TTTCAATGAGAGTCGTTTCTTA	0.178
